Data taken from PubChem BioAssay (Tox21).
Inconclusive results are not listed. Where a call stands in place of a potency, no number is given. A number with no mark means an inactive call. Activity calls are given as the source filed them. The call rests on the fitted dose curve; in most records, active means well fitted cell-killing curve with a large enough effect in the repeat runs; inconclusive means weak or mixed curves, or effect the other way; inactive means flat fitted curve, though single readings scatter.

experiment: cAMP Responsive Elements (CRE) small molecule antagonists, cell-based qHTS assay: qHTS cell viability counter screen (AID 2060913); details: CRE-bla HEK293T viability, CellTiter-Glo luminescence, 5 h; series mostly up to 92.4 µM; further: nearly all actives have a fitted effect of over 40% in size
Text: U.S. Tox21 Program National Center for Advancing Translational Sciences [NCATS] Division of Preclinical Innovation [DPI] U.S. Environmental Protection Agency [EPA] National Institutes of Environmental Health Sciences [NIEHS] National Toxicology Program [NTP] U.S. Food and Drug Administration [FDA] Tox21 Assay Overview: CREB (cyclic-AMP Responsive Element Binding Protein) is a cellular transcription factor. It binds to certain DNA sequences called cAMP Responsive Elements (CRE) and regulates the transcription of the genes. […] This cell line can be used to find agonists/antagonists of the cyclic AMP signaling pathway. The activation of the report gene under culture conditions can be detected by fluorescence intensity. This cell line has been used to screen the Tox21 10K compound library to identify agonists that induce oxidative stress. The cytotoxicity of the Tox21 compound library against the CRE-bla cell line was tested in parallel by measuring the cell viability using CellTiter-Glo assay (Promega, Madison, WI) in the same wells.
Tox21 Assay Protocol Summary: CRE-bla Hek 293T cells were suspended in assay medium (DMEM containing 10% dialyzed FBS, 0.1 mM NEAA, 1 mM sodium pyruvate and 25 mM HEPES) and dispensed at 2,000 cells/4 uL /well into 1536-well black wall/clear bottom plates using a Multidrop Combi (ThermoFisher Scientific, Waltham, MA) dispenser. After the assay plates were incubated at 37 C/5% CO2 for 18 hrs, 23 nL of compounds dissolved in DMSO, positive controls or DMSO only was transferred to the assay plate by a pintool workstation (Kalypsys, San Diego, CA), followed by addition of 1 uL of 1.25uM NKH477 (0.25 uM as final concentration) in assay medium using a Flying Reagent Dispenser (Aurora Discovery, San Diego, CA). The plates were incubated at 37 C and 5% CO2 for 3 hrs. Then 1 uL of LiveBLAzer B/G FRET substrate (Invitrogen, Carlsbad, CA) was added to each well using Bioraptr Flying Reagent Dispenser (FRD, Aurora Discovery, San Diego, CA). The plates were incubated at room temperature for 2 h, then fluorescence intensities were measured using an Envision plate reader (PerkinElmer, Shelton, CT) at Excitation 405nm, Emission 460nm and 530nm. The % activity was determined from the ratio of 460nm/530nm. For cell viability readout that measures cytotoxicity, 4 uL /well of CellTiter-Glo reagent was added into the assay plates using Bioraptr FRD. After 30 min incubation at room temperature, the luminescence intensity in the assay plates was measured using a ViewLux (PerkinElmer, Shelton, CT) plate reader.

| SMILES | Potency | viability change, negative = cytotoxic |
| --- | --- | --- |
| CCCCCC(CC)OC(=O)CCCOc1ccc(Cl)cc1Cl (stereo not given) | inactive |  |
| CC1=CC(C)(C)Nc2ccccc21 | inactive |  |
| COC(c1ccccc1)(c1ccccc1)[C@H](Oc1nc(C)cc(C)n1)C(=O)O | inactive |  |
| CCN(CC)S(=O)(=O)c1ccc(C(=O)O)cc1 | inactive |  |
| N#CSCC(=O)O | inactive |  |
| CC(O)CC(C)(C)O (stereo not given) | inactive |  |
| Cn1cnc([N+](=O)[O-])c1Sc1ncnc2nc[nH]c12 | inactive |  |
| C=C[Si](OCC)(OCC)OCC | inactive |  |
| Cc1ccc(-c2cc(C(F)(F)F)nn2-c2ccc(S(N)(=O)=O)cc2)cc1 | inactive |  |
| CC1Cc2ccccc2N1NC(=O)c1ccc(Cl)c(S(N)(=O)=O)c1 (stereo not given) | inactive |  |
| CCC(C)O (stereo not given) | inactive |  |
| Cc1cc(N)no1 | inactive |  |
| CC(C)(C)NC(=O)[C@H]1CC[C@H]2[C@@H]3CC[C@H]4NC(=O)C=C[C@]4(C)[C@H]3CC[C@]12C | inactive |  |
| C1COC1 | inactive |  |
| N[C@@H](Cc1ccc(O)cc1)C(=O)O |  | -0.963% [at 8.39 µM] |
| CSc1cnc(C)cn1 | inactive |  |
| O=C(O)c1ccc[n+]([O-])c1 | inactive |  |
| COc1ccc(Nc2ccc(OC)cc2)cc1 | inactive |  |
| CCCOC(=O)c1ccc(N)cc1 | inactive |  |
| ClC(Cl)Cl | inactive |  |

| SMILES | Potency | viability change, negative = cytotoxic |
| --- | --- | --- |
| COc1cc(C)c(Cc2cnc(N)nc2N)cc1OC | inactive |  |
| C[C@]1(Cn2ccnn2)[C@H](C(=O)O)N2C(=O)C[C@H]2S1(=O)=O | inactive |  |
| O=C(O)Cc1c[nH]c2ccccc12 | inactive |  |
| CC(C)[C@H]1CC[C@@H](C)CC1=O | inactive |  |
| C=C(C)C(=O)OCCC(C)OC(=O)C(=C)C (stereo not given) | inactive |  |
| CCC(C)C=O (stereo not given) | inactive |  |
| C=CCc1cc(OC)c(O)c(C(=O)NCCO)c1 | inactive |  |
| CCCC(C)CC (stereo not given) | inactive |  |
| NC(CO)C(=O)NNCc1ccc(O)c(O)c1O (stereo not given) | inactive |  |
| CCCCCCCCCCCCCCCCN(C)C |  | -5.89% [at 8.39 µM] |
| CCN(C)C(=O)Oc1cccc([C@H](C)N(C)C)c1 | inactive |  |
| CCCc1nn(C)c2c(=O)[nH]c(-c3cc(S(=O)(=O)N4CCN(C)CC4)ccc3OCC)nc12 | inactive |  |
| CC(=O)c1cc2ccccc2s1 | inactive |  |
| O=C(Cn1ccnc1[N+](=O)[O-])NCCO | inactive |  |
| COc1ccc([C@@H]2Sc3ccccc3NC(=O)[C@@H]2O)cc1 | inactive |  |
| CCCCC(CC)COC(=O)/C=C/c1ccc(OC)cc1 (stereo not given) | inactive |  |
| CC/C(=C\C(=N/O)C(N)=O)C(C)[N+](=O)[O-] (stereo not given) | inactive |  |
| CCO | inactive |  |
| c1cc(CN2CCCCC2)cc(OCCCNc2nc3ccccc3s2)c1 | inactive |  |
| O=C(O)CCCc1ccccc1 | inactive |  |
